# In PubChem BioAssay AID720513 (Broad Institute, 2013):
# Out of some 2,100 compounds screened, about 480 (23%) were called active. Another 5% or so got no clear call; they are omitted.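 Rule for the calls: active = fitted curve reaches 40% activation at or below the top valid concentration, in every replicate test; inconclusive = replicate tests disagree on the call; inactive = the rest, including activity in the opposite direction.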 Not all results are given here. Measured potencies and affinities stand elsewhere.
# Assay: activators raising PGC1a acetylation in cells, dose response, cell-based, cherry-picked samples, set 6 (AID 720513);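 note: cells made to overexpress flag tagged PGC1a plus GCN5 acetyltransferase by viral infection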
# Settings: U2OS PGC1a acetylation AlphaLISA, overnight, 0 = neutral, -100 = inhibitor control; series mostly up to 19.5 µM; activation (acetylation increase): at the top concentration
row,Structure (SMILES),activation (acetylation increase)
1,CC(C)CC#Cc1ccc2c(c1)O[C@H](CN(C)Cc1ccccc1)[C@@H](C)CN([C@H](C)CO)S2(=O)=O,-68.5% (inactive)
2,COc1cc(-c2cnc3c(NC=O)cc(-c4ccccc4)cn23)cc(OC)c1OC,-13.1% (inactive)
3,COc1cc(-c2cnc3c(NC=O)cc(-c4ccccc4Cl)cn23)cc(OC)c1OC,6.09% (inactive)
4,O=C(O)c1cccc(N2C(=O)CSC2c2c(F)cccc2Cl)c1 (stereo unspecified),15.6% (inactive)
5,Cc1cc(C)c(NC(=O)c2ccc(S(=O)(=O)N(C)C)cc2)c(C)n1,-8.4% (inactive)
6,CN(C)c1ncnc2c1ncn2C1OC(CO)C(O)C1O (stereo unspecified),-12.4% (inactive)
7,OC[C@@H]1CN(Cc2ccccc2)C[C@H](n2cnc3c(NCc4ccco4)ncnc32)O1,-12.2% (inactive)
8,CS(=O)(=O)N1CCCC(C(=O)NCc2ccccn2)C1 (stereo unspecified),0.592% (inactive)
9,COc1ccc(CN(C)C[C@@H]2OCCCC[C@H](C)Oc3ccc(NS(C)(=O)=O)cc3C(=O)N([C@@H](C)CO)C[C@@H]2C)cc1,7.45% (inactive)
10,C[C@@H]1CN([C@H](C)CO)C(=O)c2cc(C#CC(C)(C)O)cnc2O[C@H]1CN(C)C(=O)c1ccccc1F,1.87% (inactive)
11,COc1ccc(S(=O)(=O)N(C)C[C@H]2Oc3c(NS(=O)(=O)c4ccc(C)cc4)cccc3C(=O)N([C@H](C)CO)C[C@H]2C)cc1,9.63% (inactive)
12,Cc1ccc(-c2cnc3c(c2)C(=O)N([C@@H](C)CO)C[C@@H](C)[C@H](CN(C)C)O3)cc1,16.7% (inactive)
13,Cc1noc(C)c1NC(=O)N(C)C[C@H]1Oc2c(NC(=O)c3nc4ccccc4s3)cccc2C(=O)N([C@H](C)CO)C[C@H]1C,20.6% (inactive)
14,Cc1nn(C)c(C)c1N1C(=O)c2cccc3c(Br)ccc(c23)C1=O,-20.6% (inactive)
15,CCC(=O)N1C[C@H](C)[C@@H](OC)CN(C)C(=O)c2cc(NC(=O)Nc3cccc(F)c3)ccc2OC[C@H]1C,4.06% (inactive)
16,C[C@H](CO)N1C[C@H](C)[C@@H](CN(C)Cc2ccc(Oc3ccccc3)cc2)Oc2ccc(N(C)C)cc2CC1=O,22.7% (inactive)
17,O=C(O)CSCC(=O)NCc1ccc(Cl)cc1Cl,-3.56% (inactive)
18,Cc1cc(Br)ccc1NC(=O)CN(C)C(=O)CCSc1ccc(F)cc1,34.7% (inactive)
19,Cc1ccc(S(=O)(=O)N2CCN(C(=O)N3CCOCC3)CC2)cc1C,3.69% (inactive)
20,CC(=O)CS(=O)(=O)c1ccc(Oc2ccc(S(=O)(=O)CC(C)=O)cc2)cc1,35.2% (inactive)
21,COc1ccccc1N1CCN(c2ccc(-c3ccccc3)nn2)CC1,-19.4% (inactive)
22,CCN(CC)C(=O)CSc1nnc(-c2cccnc2)n1Cc1ccccc1,-13.3% (inactive)
23,Cn1c(CO)cnc1SCC(=O)c1ccc(Cl)cc1,6.9% (inactive)

row,Structure (SMILES),activation (acetylation increase)
1,Cc1ccc(S(=O)(=O)NC2=NCCCCC2)cc1,-11% (inactive)
2,Cc1ccc(S(=O)(=O)N[C@H]2C=C[C@@H](CC(=O)NCCN3CCCCC3)O[C@H]2CO)cc1,9.77% (inactive)
3,Cc1ccc(S(=O)(=O)N[C@H]2C=C[C@H](CC(=O)NCCN3CCCCC3)O[C@H]2CO)cc1,13.8% (inactive)
4,Cc1ccc2c(Cl)cc(Cl)c(OCc3c(C)noc3C)c2n1,24% (inactive)
5,COc1ccc(-c2cc(-c3ccccc3)c(C#N)c(S(C)=O)n2)cc1 (stereo unspecified),-103% (inactive)
6,COc1ccc(-n2c(SCC#N)nnc2-c2cccnc2)cc1,-52.4% (inactive)
7,O=C(CC(C(=O)O)c1c[nH]c2ccccc12)c1ccccc1 (stereo unspecified),26.7% (inactive)
8,CN(NC(=O)c1ccccc1)C1=NS(=O)(=O)c2ccccc21,29.7% (inactive)
9,COc1ccc(-c2cc(C(F)(F)F)nc(S(C)(=O)=O)n2)cc1,-80.1% (inactive)
10,C=CCNS(=O)(=O)c1cccc2cc(C(=O)O)c(O)cc12,-11.3% (inactive)
11,O=C(C=Cc1ccccc1)CC(c1ccccc1)N1CCOCC1 (stereo unspecified),-65.4% (inactive)
12,CCCCOc1ccc(C(=O)C(CN2CCOCC2)c2ccccc2)cc1 (stereo unspecified),-71.9% [at 10 µM] (inactive)
13,COC(=O)COc1c(/C=C\c2nc(O)c([N+](=O)[O-])c(=O)[nH]2)cccc1OC,7.96% (inactive)
14,COc1cccc(C(=O)Nn2cnnc2)c1OC,-11.2% (inactive)
15,Cc1ccc(N)cc1S(=O)(=O)N(C)C,34.7% (inactive)
16,COc1ccc(C(=O)NCCCSC)cc1OC1CCN(C(C)C)CC1,7.64% (inactive)
17,C[C@@H]1CN([C@@H](C)CO)C(=O)c2cc(-c3cccc(C#N)c3)cnc2O[C@H]1CN(C)C(=O)c1ccccn1,-9.58% (inactive)
18,Cc1cc(C)c(C#N)c(N2CCN(c3ccccc3)CC2)n1,-14.4% (inactive)
19,Cc1cc(S(=O)(=O)Nc2ccc3ccccc3c2)c(C)s1,-23.3% (inactive)
20,C=CS(=O)(=O)N(Cc1ccccc1Br)[C@H](CO)Cc1ccccc1,-31.4% (inactive)
21,C=CCSc1nccc(-c2cc(Cl)sc2Cl)n1,34.1% (inactive)
22,O=C1C(Cl)=C(N2CCOCC2)C(=O)N1CCc1ccccc1,11.4% (inactive)
23,O=C(CCC1CCCN(C(=O)c2cc(C3CC3)[nH]n2)C1)N1CCN(c2ccccn2)CC1 (stereo unspecified),18.2% (inactive)
